# According to PubChem BioAssay (NCI):
# This is part of a sample that, as a whole, favours compounds with a hit. Of some 79,000 tested, about 15% had one in any assay. Unmarked numbers belong to inactive results. The source made the active and inactive calls. Cut-off read from the data, not from the text of the source: active = growth inhibition above about 70%; inactive = the rest.
# Assays:
# [1] = NCI Yeast Anticancer Drug Screen. Data for the rad50 strain (AID 155);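 note: 0% = growth of vehicle-only cultures of the same strain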; conditions: S. cerevisiae rad50 strain growth inhibition; at 50.0 µM; hits give high values
# Outline: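 DNA repair mutant yeast, compound exposure, growth read-out; inhibition is taken relative to vehicle.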
# [2] = NCI Yeast Anticancer Drug Screen. Data for the mec2-1 strain (AID 157); conditions: S. cerevisiae mec2-1 strain, at 50.0 µM, hits give high values
# Outline: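 Test agents were screened against the mec2-1 yeast strain, with defined DNA repair or cell cycle alteration. Growth was scored as inhibition against vehicle-only controls.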
# [3] = NCI Yeast Anticancer Drug Screen. Data for the sgs1 mgt1 strain (AID 161);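 note: 0% = growth of cultures given vehicle only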; conditions: S. cerevisiae sgs1 mgt1 strain, at 50.0 µM, hits give high values
# Outline: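 Read-out: growth inhibition vs vehicle controls. Cells: mutant yeast strain deficient in DNA damage repair.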
# [4] = NCI Yeast Anticancer Drug Screen. Data for the cln2 rad14 strain (AID 165);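 note: 0% = growth equal to vehicle treated cultures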; conditions: S. cerevisiae cln2 rad14 strain, at 50.0 µM, hits give high values
# Outline: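 Growth of compound-exposed yeast (cln2 rad14 genotype) measured and expressed as inhibition relative to vehicle.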
# [5] = NCI Yeast Anticancer Drug Screen. Data for the bub3 strain (AID 167); conditions: S. cerevisiae bub3 mutant strain, at 50.0 µM, hits give high values
# Outline: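 In this screen, a yeast mutant lacking normal mitotic checkpoint function is challenged with compound. Relative growth versus vehicle gives the inhibition value.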
# [6] = NCI Yeast Anticancer Drug Screen. Data for the mlh1 rad18 strain (AID 175); conditions: S. cerevisiae mlh1 rad18 strain growth inhibition; at 50.0 µM; hits give high values
# Outline: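 In this whole-cell yeast screen, a strain with altered DNA damage repair is challenged with compound, and its growth is measured against matched vehicle-treated controls.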
Compound,growth inhibition [1],growth inhibition [2],growth inhibition [3],growth inhibition [4],growth inhibition [5],growth inhibition [6]
CCN(CC)Cc1ncccc1O,8.5%,-15.8%,-22.4%,-2.25%,-5.8%,16.1%
O=[N+]([O-])c1ccc(S(=O)c2ccc(Cl)cc2)c2c1no[n+]2[O-] (configuration not stated),98.5% (active),99.4% (active),98.7% (active),32%,76.1% (active),99.2% (active)
C[Si](C)(CCCOCC1CO1)O[Si](C)(C)CCCOCC1CO1 (configuration not stated),26.9%,-29.4%,-5.05%,17.6%,-8.4%,-31.1%
C[n+]1cc(-c2ccccc2)cc2ccccc21,-1.4%,17.9%,-0.3%,-17.6%,4.5%,-14.5%
CCCCSCCO,-0.65%,-0.2%,-4%,-12.4%,-4.4%,0.7%
CCC(=O)Cc1ccc(OC)c(OC)c1,-0.3%,-3.5%,19.6%,7.3%,9.35%,2.5%
Cc1ccc(C(=O)N/N=C/c2c(O)ccc3ccccc23)cc1,-4.7%,20.7%,9.95%,-24.9%,38.5%,27.1%
CN(C)c1nc(Cl)c2c(-c3ccccc3)c(-c3ccccc3)oc2n1,-0.6%,3%,10.5%,16.1%,24.6%,-25.1%
CN(C)c1noc2c1c(=O)n(C)c(=O)n2C,-27.8%,-9.95%,-11.6%,-12.1%,2.6%,14.8%
C=CC(CO)N1CCCCC1 (configuration not stated),-9.15%,24.6%,-1.05%,-8.9%,-19.2%,13.9%
C/C(CCC1CCCCC1)=N/NC(N)=O,14.6%,15.8%,5.25%,14.7%,12.7%,-18.4%
CC(C)N(C(=O)c1ccc([Si](C)(C)C)c(C(=O)N(C(C)C)C(C)C)n1)C(C)C,30.6%,19.8%,20.9%,9.4%,0.1%,28.5%
CC(=O)c1ccc(OCc2ccccc2)c(OCc2ccccc2)c1,2.45%,0.8%,22.8%,10.9%,22.1%,11.2%
CC(C)(NC(=O)OC12CC3CC(CC(C3)C1)C2)C(=O)O,-11.1%,-20.1%,3.1%,-12.6%,3.45%,-5.35%
COc1ccc(C(=C(I)c2ccccc2)c2ccc(OC)cc2)cc1,-31.6%,-26.4%,-11.4%,-15.9%,-25.4%,-18.9%
CC1C(O)=C(O)c2ccccc2N1O (configuration not stated),-9.15%,-11.1%,-8.6%,12.5%,-6.25%,-10.7%
Cc1c(C(=O)CC(=O)C(=O)Nc2cc(Cl)ccc2Cl)[n+](=O)c2ccccc2n1[O-],-7.35%,1.9%,-40.2%,16.2%,1.1%,1.65%
CC(=O)OC(Cc1ccc2ccccc2n1)(C(F)(F)F)C(F)(F)F,-17.6%,-16.1%,-8.05%,6.2%,5.5%,-24.5%
CCOC(=O)/C(CC)=N\O,8.55%,-4.85%,3.75%,3.25%,-4.45%,19.2%

Compound,growth inhibition [1],growth inhibition [2],growth inhibition [3],growth inhibition [4],growth inhibition [5],growth inhibition [6]
COc1cccc(/C=N/[N-]C(N)=O)c1[O-].[OH3+].[Pd+2],7.65%,8.2%,15.9%,7.4%,18.9%,21.6%
CC(C)N(C(=O)C12C3C4C5C3C1(C(=O)N(C(C)C)C(C)C)C5(C#N)C42)C(C)C (configuration not stated),22.6%,3.65%,5.6%,13.7%,13.4%,4.2%
CN(C)c1ccc(C(c2cc3c(cc2O)OCO3)N2CCN(C(c3ccc(N(C)C)cc3)c3cc4c(cc3O)OCO4)CC2)cc1 (configuration not stated),39.8%,31.4%,28.9%,9.3%,13.8%,36.5%
CCC(C)CCOC(=O)c1ccc(N=Cc2ccc(C=Nc3ccc(C(=O)OCCC(C)CC)cc3)cc2)cc1 (configuration not stated),-20.5%,2.7%,30%,11.6%,43.4%,29.9%
CC(C)C1c2ccccc2C(=O)C1C(N)=O (configuration not stated),-16.9%,-11.4%,-12.8%,-22.6%,-4.55%,-10.4%
CC1CCCCC12OCCO2 (configuration not stated),-13.9%,-31.4%,3.3%,1.75%,-20.3%,-3.75%
COc1ccc(CCCc2cc3c(cc2OC)OCO3)cc1,5.6%,-4.1%,15.5%,-8.65%,35.6%,12.2%
Cn1ncc2c(NCc3ccccc3)nc(Cl)nc21,6.5%,-11.2%,16.4%,-9.9%,5.85%,12.9%
CCCCOC1CCC(O)C2CCCCC12 (configuration not stated),5.15%,-2.5%,-1.9%,-0.7%,-0.95%,9.85%
BrCCCC1OCCO1,93.8% (active),53%,85.8% (active),43.5%,73.4% (active),60.2%
O=C(CCCN1CCC(O)(c2ccc(Cl)cc2)CC1)c1ccc(N2CCC(O)CC2)cc1,0.8%,-2.05%,-0.65%,-44.6%,4.4%,1.1%
COC(=O)C(=O)C(C(=O)C(=O)Nc1nc(=S)[nH][nH]1)c1nc2ccc([N+](=O)[O-])cc2[nH]c1=O (configuration not stated),36%,20.6%,11.1%,-17.6%,22.4%,18.9%
COC(=O)c1ccccc1C(=O)O,17.1%,4.05%,11.6%,-10.1%,3.4%,23.2%
O=C(CSSCC(=O)Nc1ccccc1O)Nc1ccccc1O,-11.2%,-8.15%,-11.7%,-24.1%,27.2%,-4.85%
N=C(CNC(=O)OCc1ccccc1)N1CCCC1C(=O)O (configuration not stated),13.6%,2.8%,0.9%,-1.7%,-1.8%,-6.95%
CCC(CC)C(=O)NCC(=O)NO,2.25%,2.85%,1%,-36%,0.6%,9.15%
Cc1nnc2n1N=C(c1ccc(O)c(O)c1O)CS2,2.9%,-3.15%,-4.7%,7.4%,1.75%,-6.1%
CN1CCN(C(=O)/C(=C/c2ccccc2)NC(=O)c2ccccc2)CC1,-6.8%,4%,8.05%,-12.7%,0.1%,8.1%
